Results reported in the supplement of paper PMC10849652.
The full data set covers some 8,800 targets. This sample favours those with a hit. About 0.5% of all pairs of compound and target were hits. Unmarked numbers belong to inactive results.

Assays:
Assay in all cases: log2 fold change, soluble protein after heating vs DMSO (PISA); higher = thermal stabilisation; K562 lysate, 10 uM; active = over 0.2 and 3.5 SD of the protein, either way, in both replicates (recomputed)
alvocidib = compound: CN1CC[C@H](c2c(O)cc(O)c3c(=O)cc(-c4ccccc4Cl)oc23)[C@H](O)C1 [alvocidib]
Summary of the method: (§1)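 Values give the log-two fold change in thermal stability against solvent controls, from duplicates. Crude K562 extract at 1 mg/mL protein, made by dounce homogenisation in PBS pH 7.4 with 1 mM MgCl2, was treated with 10 μM compound for 30 min. After 3 min heating across 48°C-58°C, aliquots were pooled, adjusted to 0.5% NP-40 at 4°C and centrifuged at 21,000xg for 90 min. The supernatant was measured by TMTpro 16plex LC-MS/MS with channel sums equalised.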

Tubastatin A = compound: CN1CCc2c(c3ccccc3n2Cc2ccc(C(=O)NO)cc2)C1 [Tubastatin A]
Summary of the method: as §1

[1] = compound: CNC(=O)C1=CC=CC=C1NC2=NC(=NC=C2Cl)NC3=C(C=C(C=C3)N4CCOCC4)OC
Summary of the method: as §1

defactinib = compound: CNC(=O)c1ccc(Nc2ncc(C(F)(F)F)c(NCc3nccnc3N(C)S(C)(=O)=O)n2)cc1 [defactinib]
Summary of the method: as §1

[2] = compound: CNc1nc(-c2ccc3c(N)n[nH]c3c2)cc(N2C[C@@H](C(=O)NC3CCCCC3)CC[C@H]2C)n1
Summary of the method: as §1

encorafenib = compound: COC(=O)N[C@@H](C)CNc1nccc(-c2cn(C(C)C)nc2-c2cc(Cl)cc(NS(C)(=O)=O)c2F)n1 [encorafenib]
Summary of the method: as §1

[3] = compound: COC(=O)[C@H](CCSC)NC(=O)C1=C(C=C(C=C1)NC[C@H](CS)N)C2=CC=CC=C2
Summary of the method: as §1

alisertib = compound: COc1cc(Nc2ncc3c(n2)-c2ccc(Cl)cc2C(c2c(F)cccc2OC)=NC3)ccc1C(=O)O [alisertib]
Summary of the method: as §1

[4] = compound: COc1cc2nc(-c3cc(F)ccc3O)nc(N[C@@H]3CNC[C@H]3C(C)(C)O)c2cc1OC
Summary of the method: as §1

gefitinib = compound: COc1cc2ncnc(Nc3ccc(F)c(Cl)c3)c2cc1OCCCN1CCOCC1 [gefitinib]
Summary of the method: as §1

UniProt Q9H3P2, sequence (Q9H3P2 whole entry, looked up): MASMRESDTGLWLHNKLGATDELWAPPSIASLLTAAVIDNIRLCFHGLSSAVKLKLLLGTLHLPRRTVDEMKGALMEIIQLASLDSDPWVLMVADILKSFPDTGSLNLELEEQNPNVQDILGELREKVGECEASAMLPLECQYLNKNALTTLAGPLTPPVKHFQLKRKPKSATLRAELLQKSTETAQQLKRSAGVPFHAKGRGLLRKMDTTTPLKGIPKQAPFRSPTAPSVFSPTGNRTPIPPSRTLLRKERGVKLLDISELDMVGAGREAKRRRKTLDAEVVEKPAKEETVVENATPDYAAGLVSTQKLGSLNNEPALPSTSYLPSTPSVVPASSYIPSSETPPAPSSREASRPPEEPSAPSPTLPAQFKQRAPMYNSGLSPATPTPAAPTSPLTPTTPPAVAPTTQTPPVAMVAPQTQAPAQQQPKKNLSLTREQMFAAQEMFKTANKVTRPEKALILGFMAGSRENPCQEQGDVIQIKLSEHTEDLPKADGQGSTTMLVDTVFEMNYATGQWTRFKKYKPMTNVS
UniProt O60934, sequence (O60934 whole entry, looked up): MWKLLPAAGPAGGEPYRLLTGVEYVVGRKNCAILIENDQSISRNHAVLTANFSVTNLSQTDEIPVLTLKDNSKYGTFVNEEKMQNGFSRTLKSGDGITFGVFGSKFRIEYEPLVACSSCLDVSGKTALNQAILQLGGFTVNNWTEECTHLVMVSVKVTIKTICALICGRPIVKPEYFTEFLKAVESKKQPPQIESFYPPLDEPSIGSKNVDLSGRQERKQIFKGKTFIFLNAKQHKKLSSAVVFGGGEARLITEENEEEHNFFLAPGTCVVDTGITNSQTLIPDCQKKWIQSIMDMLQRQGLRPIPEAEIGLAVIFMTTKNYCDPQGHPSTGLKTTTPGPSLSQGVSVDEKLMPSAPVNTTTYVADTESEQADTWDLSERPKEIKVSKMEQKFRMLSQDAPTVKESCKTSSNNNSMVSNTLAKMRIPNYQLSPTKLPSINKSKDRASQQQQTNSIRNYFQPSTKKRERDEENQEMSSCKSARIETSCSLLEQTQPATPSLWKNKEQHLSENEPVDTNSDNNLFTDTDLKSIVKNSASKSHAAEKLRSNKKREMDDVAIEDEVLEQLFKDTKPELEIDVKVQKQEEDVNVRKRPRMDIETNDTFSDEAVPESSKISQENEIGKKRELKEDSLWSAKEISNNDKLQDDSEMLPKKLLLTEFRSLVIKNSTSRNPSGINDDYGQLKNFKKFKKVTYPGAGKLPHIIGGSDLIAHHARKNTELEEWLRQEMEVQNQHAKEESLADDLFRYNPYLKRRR
UniProt P43246, sequence (P43246 whole entry, looked up): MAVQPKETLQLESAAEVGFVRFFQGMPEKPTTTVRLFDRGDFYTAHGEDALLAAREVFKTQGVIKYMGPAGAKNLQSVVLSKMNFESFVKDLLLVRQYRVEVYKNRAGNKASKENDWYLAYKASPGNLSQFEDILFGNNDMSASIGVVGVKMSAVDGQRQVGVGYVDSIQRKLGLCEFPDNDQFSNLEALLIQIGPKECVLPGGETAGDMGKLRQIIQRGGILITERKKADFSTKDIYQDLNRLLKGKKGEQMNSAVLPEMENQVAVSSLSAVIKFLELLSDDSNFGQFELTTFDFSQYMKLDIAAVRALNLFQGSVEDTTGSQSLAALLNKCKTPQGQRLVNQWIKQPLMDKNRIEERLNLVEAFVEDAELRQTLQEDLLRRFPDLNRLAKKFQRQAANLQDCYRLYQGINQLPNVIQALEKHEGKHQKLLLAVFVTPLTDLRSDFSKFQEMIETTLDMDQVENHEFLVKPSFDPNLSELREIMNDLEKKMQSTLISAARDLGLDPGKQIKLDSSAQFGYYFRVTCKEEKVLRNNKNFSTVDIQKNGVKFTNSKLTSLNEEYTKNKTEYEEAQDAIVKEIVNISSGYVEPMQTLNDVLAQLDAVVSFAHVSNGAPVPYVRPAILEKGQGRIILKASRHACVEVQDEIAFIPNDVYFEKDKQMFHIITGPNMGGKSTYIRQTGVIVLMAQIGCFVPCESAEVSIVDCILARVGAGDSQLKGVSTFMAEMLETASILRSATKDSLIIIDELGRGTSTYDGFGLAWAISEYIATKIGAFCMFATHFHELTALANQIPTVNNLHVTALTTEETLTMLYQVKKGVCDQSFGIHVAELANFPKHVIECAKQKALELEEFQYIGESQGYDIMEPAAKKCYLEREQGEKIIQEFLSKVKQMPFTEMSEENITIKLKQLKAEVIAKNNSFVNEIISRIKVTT
UniProt Q8TE04, sequence (Q8TE04 whole entry, looked up): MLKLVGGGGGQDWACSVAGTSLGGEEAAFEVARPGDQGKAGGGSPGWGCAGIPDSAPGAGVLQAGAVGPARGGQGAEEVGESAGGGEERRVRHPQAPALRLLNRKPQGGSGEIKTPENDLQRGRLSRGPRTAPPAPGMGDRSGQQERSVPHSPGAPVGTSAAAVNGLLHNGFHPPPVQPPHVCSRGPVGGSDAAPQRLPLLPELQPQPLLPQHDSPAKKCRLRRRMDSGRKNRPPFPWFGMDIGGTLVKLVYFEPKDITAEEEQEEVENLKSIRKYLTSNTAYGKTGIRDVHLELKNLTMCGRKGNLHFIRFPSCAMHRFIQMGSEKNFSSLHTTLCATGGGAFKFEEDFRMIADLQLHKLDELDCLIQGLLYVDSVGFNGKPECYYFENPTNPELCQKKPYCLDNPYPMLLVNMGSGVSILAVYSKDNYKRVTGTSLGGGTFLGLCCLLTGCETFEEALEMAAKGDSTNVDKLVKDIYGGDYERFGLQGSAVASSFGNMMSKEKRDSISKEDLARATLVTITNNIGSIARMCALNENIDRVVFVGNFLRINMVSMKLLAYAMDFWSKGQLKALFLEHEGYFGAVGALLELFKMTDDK
UniProt O94916, sequence (O94916 whole entry, looked up): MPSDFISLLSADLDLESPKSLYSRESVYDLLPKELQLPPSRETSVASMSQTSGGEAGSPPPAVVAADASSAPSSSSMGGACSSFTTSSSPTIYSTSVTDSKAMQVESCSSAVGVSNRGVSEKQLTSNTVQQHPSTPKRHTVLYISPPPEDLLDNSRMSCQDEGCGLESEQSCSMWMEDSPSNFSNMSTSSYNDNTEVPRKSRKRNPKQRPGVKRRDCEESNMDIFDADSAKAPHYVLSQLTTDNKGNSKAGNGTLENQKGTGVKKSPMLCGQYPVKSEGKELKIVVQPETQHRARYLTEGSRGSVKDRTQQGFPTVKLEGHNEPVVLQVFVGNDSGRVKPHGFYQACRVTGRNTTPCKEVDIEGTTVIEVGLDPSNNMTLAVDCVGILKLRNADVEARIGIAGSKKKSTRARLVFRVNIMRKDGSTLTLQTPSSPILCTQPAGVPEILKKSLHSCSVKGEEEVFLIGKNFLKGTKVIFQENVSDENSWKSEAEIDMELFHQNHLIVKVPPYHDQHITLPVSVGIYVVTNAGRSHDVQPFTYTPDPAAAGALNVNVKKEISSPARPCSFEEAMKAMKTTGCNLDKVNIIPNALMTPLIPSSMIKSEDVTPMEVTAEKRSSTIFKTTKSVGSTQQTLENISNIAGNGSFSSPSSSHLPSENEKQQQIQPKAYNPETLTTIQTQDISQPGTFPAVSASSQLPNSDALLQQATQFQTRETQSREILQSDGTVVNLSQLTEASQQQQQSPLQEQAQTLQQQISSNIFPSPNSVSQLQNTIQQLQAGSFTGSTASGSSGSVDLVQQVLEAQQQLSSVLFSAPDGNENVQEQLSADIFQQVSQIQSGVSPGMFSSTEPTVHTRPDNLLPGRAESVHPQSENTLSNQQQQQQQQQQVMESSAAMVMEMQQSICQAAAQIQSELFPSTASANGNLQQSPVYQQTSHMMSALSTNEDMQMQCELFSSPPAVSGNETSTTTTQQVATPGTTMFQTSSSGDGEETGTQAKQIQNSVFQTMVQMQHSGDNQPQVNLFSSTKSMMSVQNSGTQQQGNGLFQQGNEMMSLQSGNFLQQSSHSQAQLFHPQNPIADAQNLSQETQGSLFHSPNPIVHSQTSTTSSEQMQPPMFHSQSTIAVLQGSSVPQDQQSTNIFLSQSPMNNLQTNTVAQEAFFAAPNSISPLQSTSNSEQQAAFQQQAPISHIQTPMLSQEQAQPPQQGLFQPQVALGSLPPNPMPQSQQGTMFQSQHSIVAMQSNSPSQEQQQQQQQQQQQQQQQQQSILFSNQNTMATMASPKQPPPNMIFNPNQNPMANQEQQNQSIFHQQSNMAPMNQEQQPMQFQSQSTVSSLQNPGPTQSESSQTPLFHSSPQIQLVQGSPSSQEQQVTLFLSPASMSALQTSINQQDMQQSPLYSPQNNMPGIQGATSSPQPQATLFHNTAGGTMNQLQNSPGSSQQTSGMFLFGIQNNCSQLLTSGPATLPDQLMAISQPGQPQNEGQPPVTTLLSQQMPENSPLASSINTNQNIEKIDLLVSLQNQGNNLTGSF
UniProt Q6IBW4, sequence (Q6IBW4 whole entry, looked up): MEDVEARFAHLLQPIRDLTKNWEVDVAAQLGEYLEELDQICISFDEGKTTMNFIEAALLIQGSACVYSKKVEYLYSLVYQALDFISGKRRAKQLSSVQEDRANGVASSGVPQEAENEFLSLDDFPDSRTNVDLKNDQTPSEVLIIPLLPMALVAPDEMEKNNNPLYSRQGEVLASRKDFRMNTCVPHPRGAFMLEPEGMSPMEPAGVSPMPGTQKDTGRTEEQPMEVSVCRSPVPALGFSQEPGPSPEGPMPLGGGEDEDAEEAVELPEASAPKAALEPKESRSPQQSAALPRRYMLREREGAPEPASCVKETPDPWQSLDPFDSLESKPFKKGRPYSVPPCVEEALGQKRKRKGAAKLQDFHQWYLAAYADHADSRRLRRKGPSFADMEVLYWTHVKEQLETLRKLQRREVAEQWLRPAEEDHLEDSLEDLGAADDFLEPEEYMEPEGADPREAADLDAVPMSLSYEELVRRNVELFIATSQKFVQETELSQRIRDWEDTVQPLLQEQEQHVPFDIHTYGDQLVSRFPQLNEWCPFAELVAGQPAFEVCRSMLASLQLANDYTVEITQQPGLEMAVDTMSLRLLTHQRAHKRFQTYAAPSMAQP
UniProt Q9BRA0, sequence (Q9BRA0 whole entry, looked up): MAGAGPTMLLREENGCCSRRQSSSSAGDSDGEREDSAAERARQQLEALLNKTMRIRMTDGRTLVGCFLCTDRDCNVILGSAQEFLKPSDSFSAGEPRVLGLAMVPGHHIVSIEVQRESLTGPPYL

Target	log2 fold change (alvocidib)	log2 fold change (Tubastatin A)	log2 fold change [1]	log2 fold change (defactinib)	log2 fold change [2]	log2 fold change (encorafenib)	log2 fold change [3]	log2 fold change (alisertib)	log2 fold change [4]	log2 fold change (gefitinib)
OTC (UniProt P00480)	-1.18 (active)	0.148	-0.134	-0.188	-0.152	-0.047	-0.018	0.218	-0.023	0.184
MYO1D (UniProt O94832)	0.026	-0.091	-0.006	0.048	-0.008	0.058	-0.012	-0.019	0.012	-0.016
NONO (UniProt Q15233)	0.049	-0.126	0.04	-0.01	0.014	0.011	0.102	0.026	-0.004	0.007
OGFR (UniProt Q9NZT2)	0.022	-0.089	0.002	-0.015	-0.03	0.02	0.089	-0.003	-0.003	-0.004
PAGE2B (UniProt Q5JRK9)	0.059	0.175	0.097	0.253	0.072	0.089	-0.001	0.053	-0.091	-0.051
NIPBL (UniProt Q6KC79)	-0.008	-0.183	-0.04	0.006	0	0.008	0.09	-0.066	0.035	0.027
NLRP2 (UniProt Q9NX02)	0.034	-0.227	0	0.024	-0.044	0.034	-0.239 (active)	-0.025	0	-0.012
NELFA (UniProt Q9H3P2)	0.036	-0.139	0.022	0.056	0.051	0	0.025	0.006	-0.006	-0.015
PAIP2 (UniProt Q9BPZ3)	0.009	0.045	-0.03	-0.056	0.037	-0.092	0.071	-0.038	-0.049	-0.019
OSBPL6 isoform 5 (UniProt Q9BZF3)	-0.056	-0.05	-0.043	-0.063	-0.047	-0.005	0.015	-0.068	-0.004	0.164
MRPL53 (UniProt Q96EL3)	0.005	-0.048	-0.02	0.051	-0.048	-0.036	-0.226 (active)	0.049	0	-0.048
NBN (UniProt O60934)	0.008	-0.041	-0.006	-0.029	0.014	0.022	0.048	-0.009	0.018	-0.061
PANK1 (UniProt Q8TE04)	0.002	0.025	0.051	-0.082	-0.076	0.312	0.173	0.001	-0.096	0.072
MYBL2 (UniProt P10244)	0	-0.15	0.045	0.113	-0.016	0.088	-0.023	–	–	–
MTHFD1L (UniProt B7ZM99)	0.029	-0.084	0.02	0.034	-0.01	-0.041	0.072	0.032	0.009	-0.007
PAXBP1 (UniProt Q9Y5B6)	-0.043	-0.069	0.015	0.005	-0.004	0.018	0.29 (active)	0.013	-0.003	-0.038
NPTN (UniProt Q9Y639)	-0.023	-0.01	0	-0.185	0.03	-0.023	0.015	0.011	0.042	0.024
NSUN2 (UniProt Q08J23)	0.019	-0.097	-0.018	0.007	-0.024	-0.011	0.096	0.014	-0.007	-0.02
NEXN (UniProt Q0ZGT2)	-0.102	-0.049	0.026	0.134	0.158	-0.096	0.044	0.004	-0.086	0.092
NAA38 isoform 2 (UniProt Q9BRA0)	-0.143	-0.005	0.01	0.013	0.03	-0.022	0.001	0.05	0.022	-0.017
NNMT (UniProt P40261)	-0.001	-0.03	0	-0.049	-0.086	0.043	-0.317 (active)	0	0.009	0.004
NFAT5 isoform 5 (UniProt O94916)	-0.026	0.003	-0.027	0.007	0.077	0.043	-0.041	-0.072	-0.01	0.454 (active)
NCAPH2 (UniProt Q6IBW4)	0.038	-0.193	0	0.005	-0.084	0.064	-0.039	-0.027	0.01	-0.048
MSH2 (UniProt P43246)	0.026	-0.105	-0.017	0.023	0.007	0.011	0.061	-0.011	-0.002	-0.007
OPA1 isoform 2 (UniProt O60313)	0.012	0.038	-0.032	-0.013	-0.042	-0.017	0.053	0.03	-0.041	-0.003
PAK1 (UniProt Q13153)	-0.023	0.026	0.011	-0.006	0.044	-0.012	0.023	0.016	0.02	-0.06
OSBP (UniProt P22059)	0	0.06	-0.193	-0.009	-0.155	0.017	0.001	0.026	0.042	-0.045
NUP98 (UniProt P52948)	-0.019	-0.117	0.029	0.031	0.047	0.064	-0.04	0.01	0.017	0.011
NEBL isoform 2 (UniProt O76041)	-0.079	0.07	0.012	0.011	0.023	0.009	-0.043	-0.024	-0.003	0.037
NDUFS1 isoform 2 (UniProt P28331)	0.008	-0.018	-0.024	0.028	0.014	-0.011	0.05	0.03	-0.025	-0.001
